Among the test systems are NCI-H23 lung; NCI-H226 lung; NCI-H322M lung; HOP-62 NSCLC; NCI-H460 lung; HOP-92 NSCLC; NCI-H522 lung; A549/ATCC NSCLC; 786-0 renal; COLO 205 colon; DU-145 prostate; K-562 leukemia; MALME-3M melanoma; RXF 393 renal; SF-268 CNS; SF-295 CNS; SF-539 CNS; UACC-257 melanoma; M14 melanoma; MDA-MB-231 breast.
Common to all, as to test: NCI-60 one-dose screen, 48 h (100 = growth as untreated, 0 = no growth, -100 = all killed)
Holding throughout (settings): 10 µM unless noted

Molecules are shown by their SMILES. The panel holds about 83,000 compounds, 20% with a hit somewhere; the sample as a whole holds those more often.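 A percent growth of 40 corresponds to 60% growth inhibition; 0 means no net growth; -100 means all cells died. Active threshold: below 10.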 A number with no mark means an inactive call. The source made the active and inactive calls.

Take `O=C(O)c1cn(C2CC2)c2cc(N3CCN(C(=O)Nc4nc(-c5ccc(Cl)cc5)cs4)CC3)c(F)cc2c1=O`: the growth with NCI-H23 lung is 8.09% (active); with NCI-H226 lung, 19.7%; in the experiment with NCI-H322M lung, 4.8% (active); in the experiment with HOP-62 NSCLC it was 20.5%; with NCI-H460 lung it was 8.14% (active); with HOP-92 NSCLC, -22.2% (active). Besides, the growth with NCI-H522 lung is -6.18% (active); with A549/ATCC NSCLC, 6.96% (active); in the experiment with 786-0 renal it was 22.6%; with COLO 205 colon, 6.21% (active); in the experiment on DU-145 prostate it was 11.4%; in the experiment on K-562 leukemia it was 8.49% (active). Also, the growth was -20.2% (active) in the experiment with MALME-3M melanoma; 41.6% in the experiment on RXF 393 renal; 20.6% in the experiment with SF-268 CNS; -3.25% (active) with SF-295 CNS; 14.7% in the experiment with SF-539 CNS; -12.5% (active) in the experiment with UACC-257 melanoma. For the same molecule, in the experiment with M14 melanoma, the growth was 18.2%.
As to `COc1cccc(Cc2nn3cc(-c4ccccc4)nc3s2)c1`, the growth is 97.4% in the experiment on NCI-H23 lung; 110% in the experiment with NCI-H226 lung; 91.8% in the experiment on NCI-H322M lung; 95.2% in the experiment with HOP-62 NSCLC; 105% in the experiment with NCI-H460 lung; 84.8% in the experiment with HOP-92 NSCLC. Also, the growth with NCI-H522 lung is 70.3%; in the experiment on A549/ATCC NSCLC it was 94.4%; in the experiment with 786-0 renal it was 52%; in the experiment with COLO 205 colon, 106%; in the experiment on DU-145 prostate it was 94.4%; in the experiment with K-562 leukemia it was 27.7%. In addition, the growth in the experiment on MALME-3M melanoma is 96.2%; in the experiment with MDA-MB-231 breast it was 78.9%; in the experiment with RXF 393 renal, 117%; in the experiment on SF-268 CNS, 89.2%; in the experiment on SF-295 CNS, 103%; in the experiment with SF-539 CNS, 102%. Besides, the values for the growth in the experiment with UACC-257 melanoma and in the experiment with M14 melanoma were 89.7% and 84.1%, respectively.
Turning to `CCc1nnc(NC(=O)c2nnn(-c3ccccc3)c2-c2ccco2)s1`, the growth is 91.7% in the experiment on NCI-H23 lung; 90.9% in the experiment on NCI-H226 lung; 94.2% with NCI-H322M lung; 92.9% in the experiment on HOP-62 NSCLC; 83.7% with NCI-H460 lung; 91.3% with HOP-92 NSCLC. Also, the growth in the experiment on NCI-H522 lung is 90.9%; in the experiment with A549/ATCC NSCLC, 96.9%; in the experiment on 786-0 renal, 105%; in the experiment with COLO 205 colon, 109%; in the experiment with DU-145 prostate, 101%; in the experiment with K-562 leukemia, 71.8%. Besides, the growth with MALME-3M melanoma was 98.9%; in the experiment with MDA-MB-231 breast, 92.9%; in the experiment on RXF 393 renal, 100%; with SF-268 CNS it was 107%; with SF-295 CNS, 87.2%; in the experiment on SF-539 CNS, 99.7%. The growth in the experiment on UACC-257 melanoma is 102%; in the experiment with M14 melanoma, 98.4%.
Consider `COC(=O)Nc1ccc(-c2nc(-c3cccc(OC)c3)c(-c3ccnc(Br)c3)[nH]2)cc1`, for which the growth is 67.7% in the experiment with NCI-H23 lung; 59.1% in the experiment on NCI-H226 lung; 62.2% in the experiment with NCI-H322M lung; 59.4% in the experiment on HOP-62 NSCLC; 61.2% in the experiment on NCI-H460 lung; 62.8% in the experiment on HOP-92 NSCLC. The growth with NCI-H522 lung is 57.9%; with A549/ATCC NSCLC, 54.4%; with 786-0 renal, 37.4%; in the experiment with COLO 205 colon it was 79.7%; with DU-145 prostate it was 81.4%; with K-562 leukemia it was 13.8%. Further, the growth is 66.7% in the experiment on MALME-3M melanoma; 65.3% in the experiment with MDA-MB-231 breast; -12.2% (active) with RXF 393 renal; 76% with SF-268 CNS; 9.58% (active) in the experiment with SF-295 CNS; 51.6% with SF-539 CNS. In addition, the growth was 71.7% in the experiment on UACC-257 melanoma and 42.5% in the experiment on M14 melanoma.
As for `CCN1C(=O)N(CC)C2Nn3c(s/c(=C4\C(=O)N(CC(C)C)c5ccccc54)c3=O)=NC21` (centres undefined), the growth in the experiment on NCI-H23 lung was 43%; in the experiment on NCI-H226 lung it was 84.1%; in the experiment on NCI-H322M lung it was 64.9%; in the experiment with HOP-62 NSCLC, 55.2%; in the experiment with NCI-H460 lung, 24.5%; with HOP-92 NSCLC, 81.2%. Further, the growth in the experiment on NCI-H522 lung was 15.9%; with A549/ATCC NSCLC, 44.6%; with 786-0 renal, 35.3%; in the experiment on COLO 205 colon, 4.64% (active); with DU-145 prostate it was 34.5%; in the experiment with K-562 leukemia, 15.6%. Also, the growth was 70% in the experiment with MALME-3M melanoma; 19.6% in the experiment with MDA-MB-231 breast; -3.71% (active) with RXF 393 renal; 66.1% in the experiment with SF-268 CNS; 42.4% with SF-295 CNS; 7.6% (active) in the experiment on SF-539 CNS. The growth is 87.5% with UACC-257 melanoma and 18.9% in the experiment on M14 melanoma.
As for `CCOC(=O)CC1C(COC(=O)NC)OC(n2cnc3c(NC(=O)Nc4ccccc4)ncnc32)C1O[Si](C)(C)C(C)(C)C` (centres undefined), the growth in the experiment on NCI-H23 lung is 81%; with NCI-H226 lung, 55.5%; in the experiment on NCI-H322M lung it was 91.1%; with HOP-62 NSCLC it was 77.4%; with NCI-H460 lung it was 13.2%; in the experiment with HOP-92 NSCLC it was 62.1%. For the same molecule, the growth with NCI-H522 lung is 45.3%; in the experiment on A549/ATCC NSCLC, 51.3%; in the experiment on 786-0 renal, 72.5%; in the experiment on COLO 205 colon it was 67.4%; in the experiment on DU-145 prostate, 58.7%; with K-562 leukemia, 28.7%. Besides, the growth in the experiment with MALME-3M melanoma is 53.5%; in the experiment on MDA-MB-231 breast it was 71.7%; with RXF 393 renal, 35%; with SF-268 CNS it was 59.9%; in the experiment on SF-295 CNS, 66.1%; in the experiment with SF-539 CNS, 33.4%. Also, the growth in the experiment on UACC-257 melanoma was 59.2%; in the experiment with M14 melanoma, 57.1%.
Take `COc1ccc2sc3c(NCCO)nc4ccccc4c3c(=O)c2c1`: the growth was 96.7% with NCI-H23 lung; 98.6% in the experiment with NCI-H226 lung; 97.6% with NCI-H322M lung; 96.2% in the experiment with HOP-62 NSCLC; 107% in the experiment with NCI-H460 lung; 96% in the experiment on HOP-92 NSCLC. For the same molecule, the growth was 82.1% in the experiment on NCI-H522 lung; 98.1% with A549/ATCC NSCLC; 103% in the experiment on 786-0 renal; 111% with COLO 205 colon; 106% in the experiment with DU-145 prostate; 76.7% in the experiment on K-562 leukemia. The growth is 104% with MALME-3M melanoma; 85.3% in the experiment with MDA-MB-231 breast; 104% in the experiment with RXF 393 renal; 100% in the experiment with SF-268 CNS; 100% with SF-295 CNS; 86.1% in the experiment with SF-539 CNS. The growth was 109% with UACC-257 melanoma and 104% in the experiment on M14 melanoma.
